Laboratory results from PubChem BioAssay AID720513 (Broad Institute, 2013).
The campaign covered roughly 2,100 compounds. About 480 (23%) were called active. Inconclusive results (about 5%) are left out.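 How the source made its calls: active means fitted curve reaches 40% activation at or below the top valid concentration, in every replicate test; inconclusive means replicate tests disagree on the call; inactive means the rest, including activity in the opposite direction.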 A selection follows. Potency and affinity values are given separately.

test: PGC1a acetylation increase, cellular AlphaLISA – cell-based, cherry-picked samples, set 6, dose response (AID 720513); details: U2OS PGC1a acetylation AlphaLISA, overnight, 0 = neutral, -100 = inhibitor control; series mostly up to 19.5 µM;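 further: cells made to overexpress flag tagged PGC1a plus GCN5 acetyltransferase by viral infection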

outcome, inactive:
CCCNC(=O)N(C)C[C@H]1Oc2cc(C#CCC(C)C)ccc2S(=O)(=O)N([C@@H](C)CO)C[C@H]1C, COc1cc(CCC(=O)Nc2cc(C)cc(C)c2)cc(OC)c1OC, Cc1ccc(S(=O)(=O)N(CC2CO2)c2ccccc2[N+](=O)[O-])cc1 (stereo not drawn), O=S(=O)(O)c1nc2ccccc2n1Cc1ccc(Cl)cc1, CC(C)c1ccccc1NC(=O)Cn1c(-c2ccccc2Cl)nc2ccccc21, O=S(=O)(c1ccc(N2CCC(c3ccc(Cl)cc3)=N2)cc1)N(CCO)CCO, COc1cccc(N2C(=NC(=O)c3ccccc3)SC3CS(=O)(=O)CC32)c1 (stereo not drawn), CCOC(=O)c1ccc2[nH]c(C)c(CN3CCN(C)CC3)c(=O)c2c1, CC(Sc1nnc(N)s1)C(=O)Nc1ccc2c(c1)OCO2 (stereo not drawn), CCCN(C)C[C@H]1Oc2cc(C#Cc3ccc(OC)cc3)ccc2S(=O)(=O)N([C@@H](C)CO)C[C@H]1C, C[C@H](CO)N1C[C@H](C)[C@H](CN(C)C(=O)C2CCCCC2)Oc2cc(-c3ccccc3)ccc2S1(=O)=O, Cc1cc(N)c2cc(NC(=O)/C=C/c3ccccc3Cl)ccc2n1, COc1ccc(-c2cn[nH]c2-c2ccc(O)cc2O)cc1, O=C(CCCc1cccs1)NCCc1c[nH]c2ccccc12, O=C(CN1C(=O)C2C3CC(C(Br)C3Br)C2C1=O)OCC(=O)c1cccc([N+](=O)[O-])c1 (stereo not drawn), CC1=C(C(=O)OC(C)(C)C)C(c2ccc3ccccc3c2)NC(=O)N1C (stereo not drawn), O=C(Cn1cc(C(=O)c2cccs2)c2ccccc21)NCC1CCCO1 (stereo not drawn), O=C(O)Cn1cc(C(=O)C(F)(F)F)c2ccccc21, Cc1ccc(C(=O)Nc2nc(=O)n(C(=O)CC(C)C)s2)cc1, CN(C)c1ccc(/C=N/N(CCC#N)C2=NS(=O)(=O)c3ccccc32)cc1, O=C(COc1ccccc1Cl)Nc1ccc(Cl)cn1, COc1ccccc1C(=O)N1C(CC(=O)Nc2cc(Cl)ccc2C)C(=O)NC2CCCCC21 (stereo not drawn), Cc1ccc(Sc2ncnc3onc(C)c23)c(C)c1, Cc1ccccc1CS(=O)(=O)c1nnc([C@H](CC(C)C)NC(=O)OC(C)(C)C)o1, COc1ccc(S(=O)(=O)N2CCC(C(=O)N3CCC(C(N)=O)CC3)CC2)cc1Cl, Cc1ccc(CN2CC(C(=O)N3CCN(S(=O)(=O)c4cccc(F)c4)CC3)CC2=O)cc1 (stereo not drawn), CC(C)CC#Cc1ccc2c(c1)O[C@H](CN(C)C(=O)Cc1ccccc1)[C@H](C)CN([C@H](C)CO)S2(=O)=O, COCCn1c(C)c(C)c2c(NCCc3ccccc3)ncnc21, O=CNCCc1nc2ccccc2n1CCc1ccccc1, CN1CCN(C2=C(Cl)C(=O)N(CCc3ccccc3)C2=O)CC1, Cc1ccc(-c2ccc(C3[C@@H]4CN(C(=O)Nc5ccc(C(F)(F)F)cc5)C[C@H]3N4)cc2)cc1 (stereo partly drawn), COCCNC(=O)CSc1nc2c(n1-c1ccccc1)CCCC2, C[C@@H]1CN([C@H](C)CO)C(=O)c2cccc(NC(=O)C3CCCCC3)c2O[C@@H]1CN(C)CC1CCCCC1, CCOC(=O)c1ccc(-c2c(-c3cc(OC)c(OC)c(OC)c3)noc2C)cc1F, O=C(C[C@@H]1C=C[C@@H](NC(=O)Nc2ccc(F)cc2)[C@@H](CO)O1)NCCN1CCCC1, CC(C)c1nc2sc3c(NCc4ccco4)ncnc3c2c2c1COC(C)(C)C2, Cc1cccc(-c2ccc(C3[C@@H]4CN(C(=O)Nc5ccc(C(F)(F)F)cc5)C[C@H]3N4)cc2)c1 (stereo partly drawn), COc1cccc(-n2c(Cc3cc(=O)[nH]c(=O)[nH]3)nnc2SCc2cccc(C(F)(F)F)c2)c1, O=C(Nc1ccc(F)cc1)c1sc2cc(C(F)(F)F)cnc2c1-c1cccs1, COc1ccc(N(Cc2cc3cc(OC)ccc3[nH]c2=O)S(C)(=O)=O)cc1, COc1ccc(Oc2c(Cl)cnn(-c3ccccc3)c2=O)cc1, O=C(Nc1ccccc1)Nc1cc(Cl)cc(Cl)c1, C[C@H](CO)N1C[C@H](C)[C@@H](CN(C)C(=O)Nc2ccc(F)cc2)Oc2ncc(C#CC3CC3)cc2C1=O, O=C(c1ccco1)N1CCN(c2ncnc3scc(-c4cccs4)c23)CC1, COc1ccc(C2CC(c3cccs3)=NN2c2nc(C)c(C(C)=O)s2)cc1OC (stereo not drawn), CCOC(=O)C1CCN(C(=O)CSc2ccc(Br)cc2)CC1, COc1ccccc1Oc1ccc2c(c1)C(=O)N(c1ccc(C)cc1)C2=O, O=C(O)c1cc(N2CCCCC2)ccn1, N#Cc1sc2nccc(Nc3ccccc3)c2c1N, c1ccc(N2CCN(C3CC4CCC3C4)CC2)cc1 (stereo not drawn), COc1ccc(C(=O)Nc2ccc(S(=O)(=O)Nc3cc(C)nc(C)n3)cc2)cc1, Cc1ccc(OC[C@H](O)[C@H](C)NC(C)C)c2c1CCC2, CN(C)c1ccc(Sc2ccc3nc(N)nc(N)c3c2)cc1, O=C(Nc1cccc(F)c1)N1CC(=O)N2[C@@H](CO)[C@@H](c3ccc(C#Cc4cccnc4)cc3)[C@@H]2C1, CCCCCSc1nnc(C)c(=O)[nH]1, O=C(CC1CC1)N[C@H]1CC[C@@H](CCNS(=O)(=O)c2ccc(Cl)cc2)O[C@@H]1CO, CCOC(=O)c1c(-c2ccco2)csc1NC(=O)COC(=O)c1cnccn1, CCOC(=O)NC(=O)CSc1nnnn1-c1ccc(C)cc1, O=C(C[C@H]1CC[C@H](NC(=O)C2CCC2)[C@@H](CO)O1)NCC1CC1, Cc1ccccc1-c1ccc(C2[C@@H]3CN(C(=O)Nc4cccc(F)c4)C[C@H]2N3)cc1 (stereo partly drawn), O=C(Nc1ccc(F)cc1)N1CCCCN2[C@H](CO)[C@@H](c3ccc(C#Cc4ccccc4)cc3)[C@H]2C1, COCCN(C(=O)CSc1nn(-c2ccc(F)cc2)c(=S)s1)c1c(N)n(CC(C)C)c(=O)[nH]c1=O, COc1ccccc1CNS(=O)(=O)c1cc(C)ccc1OC, C[C@@H]1CN([C@@H](C)CO)C(=O)CCCn2nncc2CO[C@H]1CN(C)Cc1ccc(O)cc1, CCOc1ccc(N(CC(=O)Nc2ccccc2OC)S(=O)(=O)c2ccccc2)cc1, C[C@@H]1CCCCO[C@H](CN(C)Cc2ccc3c(c2)OCO3)[C@@H](C)CN([C@@H](C)CO)C(=O)c2cc(NC(=O)Nc3ccc(C(F)(F)F)cc3)ccc2O1, CC(=O)c1cccc(-c2ccnc3c2CC(C(=O)NCC2CC2)O3)c1 (stereo not drawn), CC(=O)c1cccc(-c2ccnc3c2CC(C(=O)Nc2ccc4c(c2)OCO4)O3)c1 (stereo not drawn), O=C(CSc1nnc(-c2ccncc2)n1-c1ccc(Cl)cc1)NCc1cccs1, O=C(NCc1ccccc1)C1Cc2c(-c3ccc4c(c3)OCO4)ccnc2O1 (stereo not drawn), COc1ccc(-c2[nH]ncc2-c2ccc3c(c2)OCCO3)c(O)c1, Cn1nc(C(=O)N2CCCCC2)c2c1-c1ccccc1S(=O)(=O)C2, CC(C)(C)c1ccc(-n2nc(C#N)c(Cl)cc2=O)cc1, Cc1cc(-c2c(C)[nH]n(-c3ccc(Cl)cc3)c2=O)n(-c2ccccc2)n1, COc1ccc(CN(C)C[C@@H]2OCCCC[C@@H](C)Oc3ccc(NS(C)(=O)=O)cc3C(=O)N([C@H](C)CO)C[C@@H]2C)cc1, CC(C)(C)NS(=O)(=O)c1ccc(-c2csnn2)s1, CC(C)CC#Cc1ccc2c(c1)O[C@H](CN(C)C)[C@@H](C)CN([C@H](C)CO)S2(=O)=O, CCC1(CC)Cc2ccccc2-c2nc(CN(C)C)[nH]c(=O)c21, COc1cc(C(C)=O)ccc1OCC(O)CN1CCN(c2ccc(C)c(C)c2)CC1 (stereo not drawn), CC(=O)c1ccc(N2CCN(S(=O)(=O)c3csc(C(N)=O)c3)CC2)cc1, COc1ccc(-c2cnc3c(c2)C(=O)N([C@H](C)CO)C[C@H](C)[C@@H](CN(C)C(=O)C2CCC2)O3)cc1, COc1ccc(CN(C)C[C@H]2Oc3ccc(NC(=O)Cc4cn(C)c5ccccc45)cc3CC(=O)N([C@@H](C)CO)C[C@@H]2C)cc1, COc1ccc(-c2cnc3c(c2)C(=O)N([C@H](C)CO)C[C@H](C)[C@@H](CN(C)C(=O)C2CC2)O3)cc1, C[C@@H]1CN([C@H](C)CO)C(=O)c2cc(-c3ccccc3)cnc2O[C@@H]1CN(C)C(=O)Cc1ccccc1, C[C@@H]1CN([C@H](C)CO)C(=O)CCCn2cc(nn2)CO[C@@H]1CN(C)C(=O)OCc1ccccc1, CCCCC(C(=O)O)C(C)CC(=O)Nc1nncs1 (stereo not drawn), C[C@@H]1CN([C@@H](C)CO)C(=O)c2cc(C3=CCCC3)cnc2O[C@H]1CN(C)C(=O)Nc1cccc(F)c1, CCOc1ccc(CN2CCNC(=O)C2CC(=O)NCc2ccccn2)cc1 (stereo not drawn), CSCCC(NC(=O)OC(C)(C)C)C(=O)Oc1ccc2c(=O)c(-c3ccc4c(c3)OCCO4)coc2c1 (stereo not drawn), O=C(C1CCCO1)N1CCN(Cc2c(O)ccc3ccccc23)CC1 (stereo not drawn), C[C@@H]1CCCCO[C@H](CN(C)Cc2ccc(C(F)(F)F)cc2)[C@H](C)CN([C@@H](C)CO)C(=O)c2cc(NC(=O)NC3CCCCC3)ccc2O1, COc1cccc(-c2noc(C3CCCN(C(=O)Cc4ccccc4)C3)n2)c1 (stereo not drawn), COc1ccc(CN(Cc2cccn2C)S(=O)(=O)c2ccccc2)cc1
